Where “and” joins values, the source holds several entries; their conditions need not be identical. Equal values may be shown once. Hit rate of the full screen: of about 5,500 compounds, about 2,000 (36%) were called active. Inconclusive results (about 18%) are left out. No stated cut-off is given here; in the data, active means normalized growth mostly below about 0.91 (no sharp cut-off); inconclusive means no clear call, values can overlap the other calls; inactive means mostly above about 0.92. The list shows a part of the results.
Experiment: chemical genetic growth profiling, strain panel (AID 1159580);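 further: tested at 20 µM; growth read once vehicle control cultures reached saturation at 30 °C; 1 = growth at the plate median or of vehicle wells; lower values mean less growth of the strain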
Details: S. cerevisiae deletion strains, growth OD

Measured: normalized growth

COc1cc(O)ccc1C(C)=O
inactive: locus YAL013W, strain DEP1, active compounds read low 0.99 | locus YAL021C, strain ccr4, active compounds read low 1.02 | locus YAL026C, strain drs2, active compounds read low 1.02 | locus YAL030W, strain snc1, active compounds read low 1.01 | locus YBL061C, strain skt5, active compounds read low 1.02 | locus YBR009C, strain hhf1, active compounds read low 1.02 | locus YBR021W, strain FUR4, active compounds read low 1.05 | locus YBR023C, strain chs3, active compounds read low 1.04 | locus YBR171W, strain sec66, active compounds read low 1.01 | locus YBR229C, strain ROT2, active compounds read low 0.958 | locus YBR231C, strain swc5, active compounds read low 1 | locus YBR279W, strain paf1, active compounds read low 1 | locus YCL011C, strain gbp2, active compounds read low 1.03 | locus YCL016C, strain dcc1, active compounds read low 1.03 | locus YCL029C, strain bik1, active compounds read low 0.973 | locus YCL061C, strain MRC1, active compounds read low 1.02 | locus YCL069W, strain vba3, active compounds read low 1.01 | locus YCR088W, strain abp1, active compounds read low 1.02 | locus YDL005C, strain med2, active compounds read low 1.01 | locus YDL035C, strain GPR1, active compounds read low 0.979 | locus YDL040C, strain nat1, active compounds read low 1.01 | locus YDL074C, strain BRE1, active compounds read low 1.03 | locus YDL101C, strain DUN1, active compounds read low 0.974 | locus YDL134C, strain PPH21, active compounds read low 0.977 | locus YDL185W, strain tfp1, active compounds read low 0.97 | locus YDL192W, strain arf1, active compounds read low 0.992 | locus YDR001C, strain nth1, active compounds read low 1.02 | locus YDR069C, strain doa4, active compounds read low 1.02 | locus YDR101C, strain arx1, active compounds read low 1.03 | locus YDR137W, strain rgp1, active compounds read low 1.05 | locus YDR150W, strain NUM1, active compounds read low 0.981 | locus YDR159W, strain sac3, active compounds read low 1.03 | locus YDR162C, strain NBP2, active compounds read low 0.939 | locus YDR195W, strain ref2 1 | locus YDR297W, strain sur2, active compounds read low 1.02 | locus YDR318W, strain mcm21, active compounds read low 0.965 | locus YDR334W, strain swr1, active compounds read low 1.02 | locus YDR335W, strain msn5, active compounds read low 1.01 | locus YDR388W, active compounds read low 0.949 | locus YDR392W, strain spt3, active compounds read low 0.95 | locus YDR502C, strain sam2, active compounds read low 1.02 | locus YEL003W, strain gim4, active compounds read low 1.01 | locus YEL037C, strain rad23, active compounds read low 1.02 | locus YEL061C, strain CIN8 (second series), active compounds read low 1.02 | locus YEL061C, strain CIN8, active compounds read low 0.982 | locus YER015W, strain faa2, active compounds read low 1.03 | locus YER016W, strain bim1, active compounds read low 1.02 | locus YER110C, active compounds read low 0.979 | locus YER111C, strain swi4, active compounds read low 1.02 | locus YER155C, strain BEM2 (second series), active compounds read low 1.02 | locus YER155C, strain BEM2, active compounds read low 0.989 | locus YER167W, strain BCK2, active compounds read low 0.979 | locus YFR010W, strain ubp6, active compounds read low 1.02 | locus YGL078C, strain dbp3, active compounds read low 0.989 | locus YGL086W, strain mad1, active compounds read low 1.02 | locus YGL167C, strain pmr1, active compounds read low 1.02 | locus YGL173C, strain kem1, active compounds read low 1.03 | locus YGL227W, strain vid30, active compounds read low 1.02 | locus YGL240W, strain doc1, active compounds read low 1.01 | locus YGL248W, strain PDE1, active compounds read low 0.952 | locus YGL253W, strain hxk2, active compounds read low 1.02 | locus YGR078C, strain PAC10, active compounds read low 0.952 | locus YGR135W, strain pre9, active compounds read low 0.962 | locus YGR229C, strain SMI1, active compounds read low 1 | locus YGR252W, strain gcn5, active compounds read low 0.961 | locus YHR013C, strain ard1, active compounds read low 1.03 | locus YHR027C, strain rpn1, active compounds read low 1.02 | locus YHR030C, strain SLT2, active compounds read low 0.998 and 1.02 | locus YHR079C, strain IRE1 (second series), active compounds read low 0.99 | locus YHR079C, strain IRE1, active compounds read low 1.01 | locus YHR094C, strain hxt1, active compounds read low 0.973 | locus YHR129C, strain ARP1, active compounds read low 0.987 | locus YHR142W, strain chs7, active compounds read low 1.04 | locus YHR200W, strain rpn10, active compounds read low 0.982 | locus YIL066C, strain RNR3, active compounds read low 0.985 | locus YIL073C, strain SPO22, active compounds read low 0.955 | locus YIL125W, strain kgd1, active compounds read low 0.981 | locus YIR030C, strain dcg1, active compounds read low 0.987 | locus YJL092W, strain hpr5, active compounds read low 1.02 | locus YJL095W, strain BCK1 (second series), active compounds read low 1.02 | locus YJL095W, strain BCK1, active compounds read low 0.942 and 1.02 | locus YJL115W, strain asf1, active compounds read low 1.02 | locus YJL129C, strain trk1, active compounds read low 1.04 | locus YJL134W, strain LCB3, active compounds read low 0.989 | locus YJL154C, strain vps35, active compounds read low 1.02 | locus YJL164C, strain tpk1, active compounds read low 1.03 | locus YJL166W, strain qcr8, active compounds read low 1.01 | locus YJL168C, strain set2, active compounds read low 1.01 | locus YJL187C, strain SWE1 (second series), active compounds read low 0.974 | locus YJL187C, strain SWE1, active compounds read low 1.01

Source: PubChem BioAssay AID1159580 (chemical genetic matrix, 2015)
